Test systems include SR leukemia; RPMI-8226 leukemia; OVCAR-8 ovarian; OVCAR-5 ovarian; OVCAR-4 ovarian; SK-OV-3 ovarian; IGROV1 ovarian; OVCAR-3 ovarian; HS 578T breast; NCI/ADR-RES ovarian; T-47D breast; BT-549 breast; MDA-MB-435 melanoma; SW-620 colon; MCF7 breast; HCT-116 colon; HCC-2998 colon; KM12 colon.
What all share (experiment): NCI-60 one-dose screen, 48 h (100 = growth as untreated, 0 = no growth, -100 = all killed)
What all share (settings): 10 µM unless noted

Structures are written as SMILES. About 83,000 compounds went through this panel and 20% of them were active in at least one assay; those are over-represented in the sample as a whole.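 The test compound was applied at a single concentration to cells in 96-well plates for 48 hours, and percent growth was recorded.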 Unmarked numbers belong to inactive results. Active and inactive are the calls of the source. The calls were made as follows: active = growth percent below 10; inactive = the rest.

Turning to `O=C(CSc1nnc(Cc2ccccc2Nc2c(Cl)cccc2Cl)n1-c1ccccc1)N1N=C(c2ccc3ccccc3c2)CC1c1ccc(Cl)cc1` (centres undefined), the growth is 97.2% in the assay with SR leukemia; 95.6% in the assay with RPMI-8226 leukemia; 107% in the assay on OVCAR-8 ovarian; 99.8% with OVCAR-5 ovarian; 88.7% with OVCAR-4 ovarian; 93.8% in the assay with SK-OV-3 ovarian. Further, the growth is 89.5% in the assay on IGROV1 ovarian; 104% in the assay on OVCAR-3 ovarian; 111% with HS 578T breast; 101% in the assay with NCI/ADR-RES ovarian; 71.5% in the assay on T-47D breast; 103% in the assay with BT-549 breast. Besides, the growth in the assay with MDA-MB-435 melanoma is 98.8%; with SW-620 colon it was 108%; with MCF7 breast it was 95%; with HCT-116 colon it was 86.4%; with HCC-2998 colon, 93.7%; in the assay with KM12 colon, 108%.
As for `Nc1nc(NC2CC2)cc(-c2cccc(Cl)c2Cl)n1`, the growth with SR leukemia was 14.3%; in the assay with RPMI-8226 leukemia, 74.2%; with OVCAR-8 ovarian, 70%; in the assay on OVCAR-5 ovarian, 87.1%; with OVCAR-4 ovarian, 73.4%; with SK-OV-3 ovarian, 64.7%. The growth is 65.6% with IGROV1 ovarian; 36.8% in the assay on OVCAR-3 ovarian; 64.7% in the assay with HS 578T breast; 25% in the assay on NCI/ADR-RES ovarian; 32.2% in the assay on T-47D breast; 54.7% with BT-549 breast. Also, the growth in the assay on MDA-MB-435 melanoma is -12.2% (active); with SW-620 colon, 21.5%; in the assay on MCF7 breast, 20.3%; in the assay on HCT-116 colon, 42.2%; in the assay with HCC-2998 colon it was 55.8%; with KM12 colon, 47.8%.
`Cc1ccc(C(=O)CC(=O)C(F)(F)C(F)(F)C(F)(F)F)s1`: the growth in the assay on SR leukemia was 99.5%; in the assay on RPMI-8226 leukemia, 102%; with OVCAR-8 ovarian it was 104%; in the assay with OVCAR-5 ovarian, 96.1%; with OVCAR-4 ovarian, 112%; in the assay with SK-OV-3 ovarian it was 104%. For the same compound, the growth in the assay on IGROV1 ovarian was 108%; with OVCAR-3 ovarian, 107%; in the assay with HS 578T breast it was 105%; in the assay on NCI/ADR-RES ovarian it was 105%; with T-47D breast, 108%; in the assay on BT-549 breast, 103%. In addition, the growth is 99% in the assay with MDA-MB-435 melanoma; 103% with SW-620 colon; 105% in the assay on MCF7 breast; 110% with HCT-116 colon; 105% in the assay with HCC-2998 colon; 112% in the assay with KM12 colon.
In the case of `Nc1c(N)c2ccccc2c2ccccc12`, the growth with SR leukemia is 94.1%; in the assay on RPMI-8226 leukemia it was 94.8%; in the assay on OVCAR-8 ovarian, 99.1%; in the assay on OVCAR-5 ovarian, 107%; in the assay on OVCAR-4 ovarian, 96.5%; in the assay with SK-OV-3 ovarian, 102%. The growth was 117% with IGROV1 ovarian; 116% in the assay with OVCAR-3 ovarian; 104% in the assay with HS 578T breast; 101% in the assay on NCI/ADR-RES ovarian; 104% in the assay on T-47D breast; 112% in the assay with BT-549 breast. Further, the growth with MDA-MB-435 melanoma is 107%; with SW-620 colon, 103%; with MCF7 breast, 98.3%; in the assay with HCT-116 colon, 114%; in the assay with HCC-2998 colon it was 103%; in the assay with KM12 colon it was 116%.
With `COCc1nc(NS(=O)(=O)c2ccc(N)cc2)nc(C)c1Br`, the growth is 89.3% in the assay on SR leukemia; 106% with RPMI-8226 leukemia; 110% in the assay with OVCAR-8 ovarian; 106% with OVCAR-5 ovarian; 123% in the assay on OVCAR-4 ovarian; 96.9% with SK-OV-3 ovarian. Besides, the growth in the assay with IGROV1 ovarian is 103%; in the assay with OVCAR-3 ovarian, 112%; with HS 578T breast it was 112%; in the assay on NCI/ADR-RES ovarian, 104%; in the assay on T-47D breast, 96.1%; in the assay on BT-549 breast, 106%. The growth is 107% with MDA-MB-435 melanoma; 103% with SW-620 colon; 103% in the assay with MCF7 breast; 94.3% with HCT-116 colon; 97.1% in the assay with HCC-2998 colon; 107% in the assay on KM12 colon.
For `COC(=O)[C@@H](Cc1c[nH]c2ccccc12)NC(=O)/C=C/c1ccccc1`, the growth is 18.4% with SR leukemia; 14.3% with RPMI-8226 leukemia; 25.2% with OVCAR-8 ovarian; 36% in the assay with OVCAR-5 ovarian; 63.1% with OVCAR-4 ovarian; 2.1% (active) in the assay on SK-OV-3 ovarian. Besides, the growth was 29.1% in the assay with IGROV1 ovarian; -5.22% (active) with OVCAR-3 ovarian; -13% (active) in the assay on HS 578T breast; 4.17% (active) in the assay on NCI/ADR-RES ovarian; 32.2% in the assay on T-47D breast; -0.499% (active) in the assay on BT-549 breast. The growth with MDA-MB-435 melanoma is -84.3% (active); in the assay on SW-620 colon, 27.5%; with MCF7 breast it was 19.6%; in the assay with HCT-116 colon, 16.8%; in the assay on HCC-2998 colon, 66%; in the assay with KM12 colon it was 27.3%.
`CCN(CCC#N)c1ccccc1`: the growth in the assay with SR leukemia is 96.4%; in the assay on RPMI-8226 leukemia, 98%; in the assay with OVCAR-8 ovarian it was 103%; in the assay with OVCAR-5 ovarian it was 102%; with OVCAR-4 ovarian it was 100%; in the assay with SK-OV-3 ovarian, 114%. Further, the growth in the assay on IGROV1 ovarian was 115%; in the assay with OVCAR-3 ovarian, 113%; in the assay with HS 578T breast, 91.8%; in the assay with NCI/ADR-RES ovarian it was 105%; with T-47D breast it was 101%; in the assay with BT-549 breast it was 110%. Also, the growth in the assay with MDA-MB-435 melanoma was 109%; in the assay with SW-620 colon, 101%; with MCF7 breast, 105%; in the assay on HCT-116 colon, 105%; in the assay with HCC-2998 colon it was 109%; in the assay with KM12 colon, 114%.
With `Clc1cccc(CNc2c3ccccc3nc3ccccc23)c1`, the growth is -3.9% (active) in the assay with SR leukemia; -23.5% (active) in the assay on RPMI-8226 leukemia; 31.1% with OVCAR-8 ovarian; 32.4% in the assay on OVCAR-5 ovarian; 18.8% with OVCAR-4 ovarian; 63.9% in the assay on SK-OV-3 ovarian. For the same compound, the growth in the assay on IGROV1 ovarian is 16.5%; in the assay with OVCAR-3 ovarian, 57.7%; in the assay with HS 578T breast, 53.7%; in the assay with NCI/ADR-RES ovarian, 26.3%; with T-47D breast, 40.9%; in the assay on BT-549 breast it was 59.1%. Further, the growth is 46.6% in the assay on MDA-MB-435 melanoma; 12% in the assay with SW-620 colon; 0.909% (active) with MCF7 breast; 8.69% (active) with HCT-116 colon; -53.6% (active) with HCC-2998 colon; 40.8% in the assay on KM12 colon.
